Experiment [1] is described as follows: qHTS for differential inhibitors of proliferation of Plasmodium falciparum line 7G8 (AID 1815).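 Note: parasite growth measured after three days of incubation.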 Note: potency is the fitted concentration of half-maximal effect.
The nature of experiment [2]: qHTS for differential inhibitors of proliferation of Plasmodium falciparum line GB4 (AID 1816).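 Note: parasite growth measured after 72 h incubation.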 Note: potency is the fitted concentration of half-maximal effect. The conditions noted are these: Potency: Plasmodium falciparum GB4 proliferation inhibition.
Experiment [3] in a line: qHTS for differential inhibitors of proliferation of Plasmodium falciparum line 3D7 (AID 1876). Note: potency is the fitted concentration of half-maximal effect. For orientation: Quantitative high-throughput screening tests each substance at several concentrations.
A short description of experiment [4]: qHTS for differential inhibitors of proliferation of Plasmodium falciparum line D10 (AID 1877).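 Note: parasites grown with compound for 72 h before DNA staining.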 Note: potency is the fitted concentration of half-maximal effect.
Experiment [5] can be described thus: qHTS for differential inhibitors of proliferation of Plasmodium falciparum line Dd2 (AID 1882). Note: nearly all actives have a fitted effect of over 65% in size. Note: potency is the fitted concentration of half-maximal effect. The note with it: Potency: Plasmodium falciparum Dd2 proliferation inhibition. Put shortly: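 Dd2-infected erythrocytes (0.3% parasitemia, 2.5% hematocrit final) incubated with compound 72 h at 37 C, 5% CO2; lysed with saponin/Triton buffer containing SYBR Green I, incubated overnight in the dark, then read by fluorescence (485/535 nm). Normalized to 0.29 uM artemisinin and DMSO.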

Experiment [6] can be described thus: qHTS for differential inhibitors of proliferation of Plasmodium falciparum line W2 (AID 1883).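 Note: parasites grown with compound for 72 h before lysis and staining.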 Note: potency is the fitted concentration of half-maximal effect. The conditions noted are these: Potency: Plasmodium falciparum W2 proliferation inhibition.
The nature of experiment [7]: qHTS for differential inhibitors of proliferation of Plasmodium falciparum line HB3 (AID 1886).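 Note: parasites grown with compound for 72 h before SYBR Green readout.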 Note: potency is the fitted concentration of half-maximal effect. The note with it: Potency: Plasmodium falciparum HB3 proliferation inhibition.
The target of experiment [8] is Endonuclease 4 (Escherichia coli (strain K12)) (UniProt P0A6C1). The experiment is described as follows: Counterscreen for APE1 Inhibitors: qHTS Validation Assay for Inhibitors of Endonuclease IV (AID 1708). Put shortly: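 Concentration-response counterscreen run identically to the APE1 assay: 15 min room-temperature preincubation of 2 nM enzyme with compound, reaction started with 50 nM quenched abasic DNA, progress taken from kinetic fluorescence.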
A general note: Counterscreens check selectivity or assay interference.

Experiment [9] in a line: qHTS Assay for Modulators of Human Peripheral Myelin Protein 22 (PMP22) Expression/Activity (AID 1967; active = well fitted curve in the direction sought with a large enough effect in the signal ratio; the % refers to the signal ratio). In short, it runs like this: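 Mouse MSC80 Schwann cells carrying Pmp22 promoter–green click beetle luciferase plus EF-alpha–red luciferase control, dosed 24 h at 37 °C. Dual-filter luminescence, overlap-corrected; %Activity from green/red ratio normalised to untreated cells, concentration-response curves fitted.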

Experiment [10] is described as follows: qHTS Assay for Identification of Small Molecule Inducers of Hypoxia Response (AID 2120; active = well fitted curve in the direction sought with a large enough effect in the signal ratio, with a control signal flat, not every such curve was filed as active; the % refers to the signal ratio). Put shortly: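 ME-180 HRE-bla cells plated in Opti-MEM/0.5% dialyzed FBS, rested 4-5 h, then dosed with compound titrations by pin tool. After 17 h at 37 degrees C, CCF4 dye loaded 2.5 h at RT; 460/530 nm ratio gave %Activity and AC50.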

Records with an inconclusive call do not appear. Active and inactive are the calls of the source. Unless noted, calls come from the whole dose curve; as a rule, active = well fitted curve in the direction sought with a large enough effect; inconclusive = small, poorly fitted or top-dose-only effect, or another doubt; inactive = no such curve, though single readings can be large; an effect the other way counts as inactive or inconclusive.

Turning to `c1cc(CN2CCCCC2)cc(OCCCNc2nc3ccccc3s2)c1`, the Potency was 7.08 µM (active) in experiment [1]; 6.31 µM (active) in [2]; 2.51 µM (active) in [3]; 8.91 µM (active) in experiment [4]; 7.08 µM (active) in experiment [5]; 2.51 µM (active) in [6]. For the same molecule, the Potency in experiment [7] was 11.2 µM (active).

For `CN(C(=O)CCCOc1ccc2[nH]c(=O)ccc2c1)C1CCCCC1`, in [8], the Potency entry is “inactive”. Further, the Potency was 7.08 µM (active) in experiment [1] and 14.1 µM (active) in [6].

For `COc1cc(C(=O)OCCCN2CCCN(CCCOC(=O)c3cc(OC)c(OC)c(OC)c3)CC2)cc(OC)c1OC`, the Potency was 5.01 µM (active) in [1]; 6.31 µM (active) in [2]; 3.16 µM (active) in experiment [3]; 10 µM (active) in experiment [4]; 7.08 µM (active) in experiment [5]; 3.55 µM (active) in experiment [6]. In addition, the Potency in experiment [7] was 8.91 µM (active).

In the case of `CN/C(=C\[N+](=O)[O-])NCCSCc1ccc(CN(C)C)o1`, in experiment [8], the Potency result was “inactive”. The outcome in [9] was inactive.

For the molecule `CN=C(NC#N)NCCSCc1nc[nH]c1C`, the Potency result in experiment [8], in experiment [2], in [3], in [4], in [5] and in experiment [7] was “inactive” in each case. Moreover, the result in experiment [10] was inactive.

Take `Cc1scc2c1N(C(=O)CN1CCN(C)CC1)c1ccccc1NC2=O`: the Potency result in experiment [8] and in [5] was “inactive” throughout.

Consider `COc1cc(Cc2cnc(N)nc2N)cc(OC)c1OC`, for which the Potency entry in experiment [8] is “inactive”. Besides, the outcome in experiment [9] was inactive.

For `C[n+]1cc2c3c(ccc2c2ccc4cc5c(cc4c21)OCO5)OCO3`, the Potency was 4.47 µM (active) in [1]; 2.82 µM (active) in experiment [2]; 2.82 µM (active) in [3]; 3.55 µM (active) in experiment [4]; 6.31 µM (active) in [5]; 2.51 µM (active) in experiment [6]. The Potency in experiment [7] is 3.16 µM (active).

As for `CC1=C(C)C(=O)C(CCCCC#CCCCC#CCO)=C(C)C1=O`, the Potency in [1] is 2.24 µM (active); in [2], 2.51 µM (active); in experiment [3], 8.91 µM (active); in experiment [4], 14.1 µM (active); in experiment [5], 10 µM (active); in experiment [6], 3.55 µM (active). In addition, the Potency in experiment [7] was 8.91 µM (active).

In the case of `CCNC(=O)N1CCN(CCCC(c2ccc(F)cc2)c2ccc(F)cc2)CC1`, the Potency in experiment [1] was 1.58 µM (active); in experiment [2] it was 1.12 µM (active); in [3], 0.891 µM (active); in [4], 2.51 µM (active); in [5], 3.16 µM (active); in experiment [6], 0.282 µM (active). The Potency in [7] was 1.12 µM (active).

As for `CC(=O)OCC1=C(C(=O)O)N2C(=O)[C@@H](NC(=O)Cc3cccs3)[C@H]2SC1`, the Potency entry in [8], in experiment [2], in experiment [3], in [4], in experiment [5] and in experiment [6] was “inactive” each time. Besides, the Potency entry in [7] is “inactive”. In experiment [9], the call was inactive.

On to `CCn1cc(C(=O)O)c(=O)c2cc3c(cc21)OCO3`, for which the Potency entry in experiment [8], in experiment [4] and in experiment [5] was “inactive” each time.

`OC(CCN1CCCCC1)(c1ccccc1)C1CCCCC1` (configuration not stated): the Potency entry in experiment [8] is “inactive”. The Potency was 10 µM (active) in experiment [2]; 10 µM (active) in experiment [3]; 12.6 µM (active) in [4]; 3.55 µM (active) in [5]; 3.16 µM (active) in [6]; 11.2 µM (active) in experiment [7].

On to `O=C1CC2(CCCC2)CC(=O)N1CCCCN1CCN(c2ncccn2)CC1`, for which the Potency result in experiment [8], in experiment [5] and in experiment [7] was “inactive” in each case.

Consider `CNCCC(Oc1ccccc1OC)c1ccccc1` (configuration not stated), for which the Potency result in experiment [8], in experiment [4] and in [7] was “inactive” throughout. Further, in [1], the Potency was 3.55 µM (active).

Consider `OCCN1CCN(CC/C=C2/c3ccccc3Sc3ccc(C(F)(F)F)cc32)CC1`, for which the Potency in [1] was 2.51 µM (active); in experiment [2], 2.24 µM (active); in [3], 2.51 µM (active); in experiment [4], 12.6 µM (active); in experiment [5], 7.94 µM (active); in [6], 1.58 µM (active). Also, in experiment [7], the Potency was 5.01 µM (active).

As to `C[C@]12CCC(=O)C=C1CC[C@@H]1[C@@H]2CC[C@@]2(C)[C@H]1CC[C@]2(O)C(=O)CO`, the Potency result in [8] and in [5] was “inactive” each time.

For the molecule `CN(C)CC[C@@H](c1ccc(Br)cc1)c1ccccn1`, the Potency entry in experiment [8], in experiment [4] and in experiment [7] was “inactive” throughout. For the same molecule, the Potency in [6] was 1 µM (active).

Consider `COc1ccc([C@@H]2Sc3ccccc3N(CCN(C)C)C(=O)[C@@H]2OC(C)=O)cc1`, for which the Potency entry in experiment [8] and in experiment [4] was “inactive” in each case. In addition, the Potency in experiment [6] is 7.08 µM (active).

On to `COC(=O)[C@@H](N)Cc1ccc(O)c(O)c1`, for which the Potency result in experiment [8] and in experiment [5] was “inactive” each time. For the same molecule, the Potency in experiment [2] was 14.1 µM (active).

`CC(=O)Oc1cc(C(C)C)c(OCCN(C)C)cc1C`: the Potency entry in experiment [8], in [3], in experiment [4] and in experiment [7] was “inactive” each time. In addition, the Potency in experiment [6] is 7.94 µM (active).

Consider `CC(N=C(NC#N)Nc1ccncc1)C(C)(C)C` (configuration not stated), for which the Potency entry in experiment [8] and in experiment [5] was “inactive” each time. Besides, the Potency in [6] was 11.2 µM (active).

Take `O=C(O)CN(CCN(CC(=O)O)CC(=O)O)CCN(CC(=O)O)CC(=O)O`: the Potency result in experiment [3], in [4], in [5], in [6] and in experiment [7] was “inactive” each time.

As for `NC(=Nc1ccccc1)Nc1ccccc1`, in experiment [10], the call was inactive.

As to `CCCOc1ccccc1-c1nc2n[nH]nc2c(=O)[nH]1`, the Potency result in [4], in experiment [5] and in [7] was “inactive” throughout.

Take `Cc1ccc(S(=O)(=O)NC(=O)NN2CCCCCC2)cc1`: the Potency result in experiment [1], in experiment [2], in [3], in experiment [4], in experiment [5] and in [6] was “inactive” each time. Moreover, the Potency entry in [7] is “inactive”. The outcome in experiment [9] was inactive.

`CCOC(=O)c1cnc2c(cnn2CC)c1NN=C(C)C`: the Potency result in [4] and in [5] was “inactive” each time.

In the case of `CC(C(=O)O)c1ccc(CC2CCCC2=O)cc1` (configuration not stated), the Potency result in experiment [1], in [2], in [3], in experiment [4], in experiment [5] and in experiment [7] was “inactive” in each case. The result in experiment [9] was inactive.

Take `O=C(O)CN(CCOCCOCCN(CC(=O)O)CC(=O)O)CC(=O)O`: the Potency result in experiment [1], in [2], in experiment [3], in experiment [4], in experiment [5] and in [6] was “inactive” throughout. Further, the Potency result in [7] was “inactive”.

Take `CCN(CC)CCNC(=O)c1cc(S(C)(=O)=O)ccc1OC`: the Potency entry in experiment [1], in experiment [2], in experiment [3], in [4], in experiment [5] and in experiment [6] was “inactive” in each case. Moreover, the Potency result in experiment [7] is “inactive”.

For `O=C(O)CP(=O)(O)O`, the Potency result in experiment [1], in experiment [4], in experiment [5] and in experiment [7] was “inactive” in each case. In addition, the molecule was called inactive in [9].

Turning to `Nc1nc(N)c2nc(-c3ccccc3)c(N)nc2n1`, the Potency in [2] is 0.891 µM (active); in experiment [3], 2 µM (active); in [4], 2.51 µM (active); in experiment [6], 15.8 µM (active); in experiment [7] it was 12.6 µM (active). Also, in experiment [5], the Potency entry is “inactive”.

Turning to `CCO/C([O-])=N/c1c[n+](N2CCOCC2)no1`, the Potency entry in experiment [1], in [2], in experiment [3], in [4], in [5] and in experiment [6] was “inactive” in each case. Besides, the Potency result in experiment [7] was “inactive”.

For `CCOC(=O)C1=C(C)NC(C)=C(C(=O)OC)C1c1cccc(Cl)c1Cl` (configuration not stated), the Potency was 12.6 µM (active) in [1]; 12.6 µM (active) in [2]; 8.91 µM (active) in experiment [3]; 15.8 µM (active) in [4]; 8.91 µM (active) in experiment [6]; 12.6 µM (active) in [7].

The values above are taken from PubChem BioAssay (NCATS).
